Source: PubChem BioAssay AID588342 (National Center for Advancing Translational Sciences (NCATS), 2011)
The campaign covered roughly 360,000 compounds. About 25,000 (6.9%) were called active. Entries that show only a call come without a potency. Roughly 9% stayed inconclusive and do not appear here. Calls come from the whole dose curve; as a rule, active = well fitted inhibition curve with a large enough effect; inconclusive = small, poorly fitted or top-dose-only effect; inactive = flat fitted curve, though single readings scatter. For the sample, actives were picked, then their nearest neighbours and some compounds at random.

target: Luciferin 4-monooxygenase (Photinus pyralis) (UniProt P08659); assay: qHTS profiling assay for firefly luciferase inhibitor/activator using purifed enzyme and Km concentrations of substrates (counterscreen for miR-21 project); conditions: purified FLuc, luminescence inhibition; series mostly up to 57.5 µM; note: nearly all actives have a fitted effect of over 55% in size
In short: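 Purified P. pyralis luciferase (10nM final) with 10uM D-luciferin and 10uM ATP (Km levels) in 50mM Tris acetate pH 7.5, 10mM Mg acetate, 0.01% Tween-20, 0.05% BSA; qHTS 6-point titration, ~60 µM downward; luminescence read.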
Potency is the fitted concentration of half-maximal effect.

Luciferin 4-monooxygenase (Photinus pyralis), sequence (P08659 whole entry, looked up): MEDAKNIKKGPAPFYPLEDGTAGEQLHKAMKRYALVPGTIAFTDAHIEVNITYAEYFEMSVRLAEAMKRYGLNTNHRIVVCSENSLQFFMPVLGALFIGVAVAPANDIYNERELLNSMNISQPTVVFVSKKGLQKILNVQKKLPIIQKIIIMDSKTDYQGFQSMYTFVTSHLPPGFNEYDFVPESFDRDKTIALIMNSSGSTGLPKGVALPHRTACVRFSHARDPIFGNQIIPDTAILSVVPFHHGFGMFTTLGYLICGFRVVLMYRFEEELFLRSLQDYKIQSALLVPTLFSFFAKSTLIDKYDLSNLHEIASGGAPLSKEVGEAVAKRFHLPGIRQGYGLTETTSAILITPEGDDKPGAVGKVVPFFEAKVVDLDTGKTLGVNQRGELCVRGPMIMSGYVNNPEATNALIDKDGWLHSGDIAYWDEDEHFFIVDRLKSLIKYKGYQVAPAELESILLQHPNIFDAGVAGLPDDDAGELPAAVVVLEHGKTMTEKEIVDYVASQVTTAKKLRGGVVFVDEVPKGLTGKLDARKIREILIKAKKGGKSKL

Q: `N#CCC(=O)Nc1ccc(C(=O)OCC(=O)Nc2sc3c(c2C#N)CCCC3)cc1` was tested. Which Potency did it give?
A: inactive

Q: Which Potency does the source give for `CCC(C(=O)OC)n1cnc2c(oc3ccccc32)c1=O` (configuration not stated) here?
A: inactive

Q: Which Potency does the source give for `CCOc1ccc(OCC(=O)Nc2c3c(nn2C(C)(C)C)CS(=O)(=O)C3)cc1` here?
A: inactive

Q: `O=C(Nc1ccc(Cl)cc1)Nc1nnc(/C=C/c2ccccc2)s1` was tested. Which Potency did it give?
A: inactive

Q: For `Cc1ccc(Nc2nc(C)cc(C)c2C(N)=O)cc1`, which Potency is on record?
A: inactive

Q: `Cc1nn(CC(=O)Nc2ccc(C#N)cc2)c(C)c1[N+](=O)[O-]` was tested. Which Potency did it give?
A: inactive

Q: How did the Potency turn out when `CCn1nc(C)c(/C=N/NC(=O)Cc2ccc(Cl)cc2)c1C` was run?
A: 15.1 µM (active)

Q: With `Cc1cc(C(=O)OCC(=O)Nc2ccccc2Cl)c(C)o1` as the molecule, how does the Potency read?
A: inactive

Q: How did the Potency turn out when `Cc1ccc(OS(=O)Nc2cccc3nccnc23)cc1` (configuration not stated) was run?
A: inactive

Q: For `CC12C(=O)N(c3ccccc3)C(=O)C1C(c1ccccc1)N1CCCN12` (configuration not stated), which Potency is on record?
A: inactive

Q: How did the Potency turn out when `COc1ccc2c(c1)c(=O)c(C(=O)c1ccccc1)cn2CC(=O)Nc1ccc2c(c1)OCCO2` was run?
A: inactive

Q: For `NS(=O)(=O)c1ccc(CCNS(=O)(=O)c2cccc3cccnc23)cc1`, which Potency is on record?
A: inactive

Q: With `O=C(COC(=O)c1cc(=O)[nH]c2ccccc12)NCc1cccc(Cl)c1` as the molecule, how does the Potency read?
A: inactive

Q: For `CCCCn1c(N)c(N(CCOC)C(=O)c2cccc(S(=O)(=O)N(C)c3ccccc3)c2)c(=O)[nH]c1=O`, which Potency is on record?
A: inactive

Q: `FC(F)(F)C1CCCN(c2nsc3ccccc23)C1` (configuration not stated) was tested. Which Potency did it give?
A: 9.53 µM (active)

Q: With `COc1ccc(C(=O)Cn2nnc(-c3ccc(N4CCOCC4)cc3)n2)cc1OC` as the molecule, how does the Potency read?
A: 8.49 µM (active)

Q: How did the Potency turn out when `O=C(COC(=O)c1ccc(O)cc1O)NNC(=O)c1cccs1` was run?
A: inactive

Q: How did the Potency turn out when `Cc1cccc(C(=O)N2c3nc(-c4ccco4)nn3C3(CCCCC3)[C@@H]3CCCC[C@@H]32)c1` was run?
A: inactive

Q: With `COc1ccc2cc(CCl)c(Cl)nc2c1` as the molecule, how does the Potency read?
A: inactive

Q: With `O=C1CSC(=S)N1c1ccc(O)cc1` as the molecule, how does the Potency read?
A: inactive

Q: Which Potency does the source give for `CC(C)(C)c1ccc(C(=O)NCC(c2ccco2)S(=O)(=O)c2ccc(F)cc2)cc1` (configuration not stated) here?
A: inactive

Q: `Cc1ccc(C)c(N2CCN(C(=O)CCc3nc4ccccc4[nH]3)CC2)c1` was tested. Which Potency did it give?
A: inactive

Q: For `CC(C)N(Cc1nnc(-c2ccccc2Br)o1)C(=O)c1cc(Cl)nc2ccccc12`, which Potency is on record?
A: inactive

Q: How did the Potency turn out when `CC1CCCC(NC(=O)c2cc(-c3ccncc3)nc3ccccc23)C1C` (configuration not stated) was run?
A: inactive

Q: Which Potency does the source give for `CC(C)c1ccc(-c2nn[nH]n2)cc1` here?
A: 6.01 µM (active)

Q: Which Potency does the source give for `O=C(CN1C2CCC1CC(NC(=O)C1CC1)C2)NCc1ccccc1` (configuration not stated) here?
A: inactive

Q: With `CCCCOc1ccc(C(=O)Nc2cccc(-c3nc4ccccc4o3)c2C)cc1` as the molecule, how does the Potency read?
A: inactive
